Experimental data as given in PubChem BioAssay AID1159580 (chemical genetic matrix, 2015).
Hit rate of the full screen: of about 5,500 compounds, about 2,000 (36%) were called active. Another 18% or so got no clear call; they are omitted. No stated cut-off is given here; in the data, active means normalized growth mostly below about 0.91 (no sharp cut-off); inconclusive means no clear call, values can overlap the other calls; inactive means mostly above about 0.92. Some of the results follow.

Test: chemical genetic growth profiling, strain panel (AID 1159580);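 further: tested at 20 µM; growth read once vehicle control cultures reached saturation at 30 °C; 1 = growth at the plate median or of vehicle wells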
Conditions: S. cerevisiae deletion strains, growth OD

Measured: normalized growth

CCN1CCC[C@H]1CNC(=O)c1c(OC)ccc(I)c1O
inactive: locus YAL040C, strain CLN3, stronger effect = lower value 1.01 | locus YCL061C, strain MRC1 (second series), stronger effect = lower value 1 | locus YDR150W, strain NUM1, stronger effect = lower value 0.986 | locus YDR363W, strain ESC2, stronger effect = lower value 1.01 | locus YER002W, strain NOP16, stronger effect = lower value 0.996 | locus YGR229C, strain SMI1, stronger effect = lower value 0.92 | locus YJR075W, strain HOC1, stronger effect = lower value 0.984 | locus YMR307W, strain GAS1, stronger effect = lower value 1 | locus YNL175C, strain NOP13, stronger effect = lower value 1 | locus YNL197C, strain WHI3, stronger effect = lower value 1.02 | locus YNL224C, strain SQS1, stronger effect = lower value 1.01 | locus YNL322C, strain KRE1, stronger effect = lower value 0.996 | locus YOR083W, strain WHI5 (second series), stronger effect = lower value 0.974 | locus YPL055C, strain LGE1, stronger effect = lower value 0.972 | locus YPL241C, strain CIN2, stronger effect = lower value 0.998
